Bioassay records (PubChem BioAssay)
A selection: hits, their analogues and other compounds. The true share with any hit is near 22%.
CHX counter = counter-screen for Shiga toxin inhibitors: cycloheximide protein synthesis inhibition; max response, %; 300,000 compounds, 12% hits; cell reporter, cycloheximide protein synthesis inhibition counterscreen; in the data active = max response mostly above about 13%, no sharp cut-off; inactive = mostly below about 14%; note: read at 38.3 µM for the half of the compounds with a filed dose; 0% is about no effect
Pf growth 48h = inhibits P. falciparum growth in the first generation, 48 h; P. falciparum luciferase growth in erythrocytes, 48 h; Potency, µM (series often up to 28.7 µM), without a hit: at the top dose activity change, negative = inhibition, actives largely listed as inhibitors; 310,000 compounds, 5.9% hits; AID 504832; note: potency is the fitted concentration of half-maximal effect; % is set by controls: 0 for no effect and ±100 for the full control effect
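Erythrocytes infected with P. falciparum carrying an integrated firefly luciferase reporter (2% hematocrit, 0.1% parasitemia final) were exposed to compounds in RPMI 1640 with 0.5% Albumax at 37 C, 5% CO2. Growth inhibition was scored as reduced luminescence.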
Pf growth 96h = P. falciparum growth inhibition at 96 hour, primary screen for plastid delayed-death inhibitors. 320,000 compounds, 6.9% hits. Potency, µM (titrated, usually from 28.7 µM), for inactives: at the highest dose activity change, negative = inhibition, hits mostly inhibitors. P. falciparum luciferase reporter growth, 96 h; note: potency is the fitted concentration of half-maximal effect; % is set by controls: 0 for no effect and ±100 for the full control effect
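Two parasite generations (96 h, 37 C, 5% CO2) of compound exposure in infected erythrocytes (0.05% parasitemia, 2% hematocrit). Luciferase-reporter P. falciparum; decreased luminescence indicates inhibited growth, aimed at apicoplast-acting delayed death.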
Shiga toxin inh = inhibitors of Shiga toxin in Vero cells | Vero cells, Shiga toxin protein synthesis inhibition reporter | inhibition, % at 38.7 µM | 290,000 compounds, 9.2% hits | AID 2315; in the data active = inhibition mostly above about 28%, no sharp cut-off; inactive = mostly below about 43%; note: 0% is about no effect
LmPK inhibitor = inhibitors of Leishmania mexicana pyruvate kinase | Q27686 | purified LmPK, Kinase-Glo ATP luminescence, 1 h | Potency, µM (doses to about 57.5 µM), for inactives: at the highest dose activity change, negative = inhibition, actives largely listed as inhibitors | 290,000 compounds, 0.37% hits; note: potency is the fitted concentration of half-maximal effect; % is set by controls: 0 for no effect and ±100 for the full control effect
Target sequence (Q27686 whole entry, looked up): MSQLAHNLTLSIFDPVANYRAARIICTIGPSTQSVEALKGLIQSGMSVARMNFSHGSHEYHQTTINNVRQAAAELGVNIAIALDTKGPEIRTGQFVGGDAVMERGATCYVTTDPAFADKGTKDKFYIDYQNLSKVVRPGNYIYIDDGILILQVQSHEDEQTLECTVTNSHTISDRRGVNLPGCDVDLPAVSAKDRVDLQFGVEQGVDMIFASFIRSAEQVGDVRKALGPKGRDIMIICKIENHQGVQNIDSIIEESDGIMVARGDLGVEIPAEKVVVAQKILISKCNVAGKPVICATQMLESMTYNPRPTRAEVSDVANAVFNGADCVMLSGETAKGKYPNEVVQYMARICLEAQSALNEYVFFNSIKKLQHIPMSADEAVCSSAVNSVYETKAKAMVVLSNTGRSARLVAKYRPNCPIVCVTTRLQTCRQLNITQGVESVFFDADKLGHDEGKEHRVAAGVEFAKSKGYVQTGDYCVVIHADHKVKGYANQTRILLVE
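Purified LmPK (0.1 nM) with 0.5 mM PEP and 0.1 mM ADP in imidazole buffer pH 7.2 with MgCl2/KCl, 1 h at room temperature. ATP formed was read by luciferase luminescence and normalized to no-enzyme and uninhibited controls.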
* = called active by the depositor. Unless noted, calls come from the whole dose curve; as a rule, active = well fitted inhibition curve with a large enough effect; inconclusive = small, poorly fitted or top-dose-only effect, or another doubt; inactive = no such curve, though single readings can be large or run the other way.

`CCN(C(=O)CSc1nc2ccc([N+](=O)[O-])cc2s1)C1CCS(=O)(=O)C1` (configuration not stated) gave CHX counter 13*, Pf growth 48h inconclusive, Pf growth 96h 12µM*, Shiga toxin inh -3 and LmPK inhibitor -2%.
`CC(C(=O)Nc1cc([N+](=O)[O-])ccc1Cl)N1CCN(c2ccc(O)cc2)CC1` (configuration not stated) gave CHX counter -2, Pf growth 48h -27%, Pf growth 96h 13µM*, Shiga toxin inh -4 and LmPK inhibitor -7%.
For COc1ccc(N2C(=O)CC(Sc3nc4c(cc3C#N)CCC4)C2=O)cc1 (configuration not stated) the results were CHX counter -4, Pf growth 48h 29%, Pf growth 96h 51%, Shiga toxin inh -13 and LmPK inhibitor 3%.
`Cc1ccc(C(=O)CSc2nc(O)cc(=O)[nH]2)cc1C` gave CHX counter 1, Pf growth 48h 0%, Pf growth 96h inconclusive, Shiga toxin inh -2 and LmPK inhibitor 3%.
For O=C(NC1CCCCC1)C1CC(=O)N(Cc2ccccc2)C1 (configuration not stated) the results were CHX counter -4, Pf growth 48h 5%, Pf growth 96h 35%, Shiga toxin inh -3 and LmPK inhibitor 2%.
CC(C)(C)c1ccc(OCC(=O)Nc2ccncc2)cc1 was read as CHX counter 7, Pf growth 48h 26%, Pf growth 96h 0%, Shiga toxin inh -8 and LmPK inhibitor -4%.
CCOc1ccccc1NC(=O)c1ccc2c(c1)C(=O)N(CC1CCCO1)C2=O (configuration not stated) was read as CHX counter 4, Pf growth 48h 42%, Pf growth 96h 15µM*, Shiga toxin inh 9 and LmPK inhibitor 1%.
For CCC(CC)C(=O)OCC(=O)Nc1cccc([N+](=O)[O-])c1 the results were CHX counter 15*, Pf growth 48h 9%, Pf growth 96h 24%, Shiga toxin inh 37* and LmPK inhibitor -1%.
O=C(O)CSc1nnc2c(n1)[nH]c1ccccc12 was read as CHX counter 18, Pf growth 48h 11%, Pf growth 96h 43%, Shiga toxin inh 18 and LmPK inhibitor 28µM*.
`CN(Cc1ccc(Cl)c(Cl)c1)C(=O)C1=CC=CN2CCS(=O)(=O)N=C12` gave Pf growth 48h 9.3µM* and Pf growth 96h 1.5µM*.
Screening Cc1cc(C)n(-c2nnc(N3CCN(c4ccc(F)cc4)CC3)nn2)n1 returned CHX counter 29, Pf growth 48h inconclusive, Pf growth 96h 0.37µM*, Shiga toxin inh -4 and LmPK inhibitor -4%.
`Cc1c(C(=O)Nc2cccc([N+](=O)[O-])c2)cnn1-c1ccccc1` gave CHX counter 47*, Pf growth 48h 50%, Pf growth 96h 179%, Shiga toxin inh 113* and LmPK inhibitor 1%.
For COc1ccc(C2=NC(=O)/C(=C\c3cc(OC)c(OC)c(OC)c3)O2)cc1 the results were CHX counter 2, Pf growth 48h 16%, Pf growth 96h 0.93µM*, Shiga toxin inh 13 and LmPK inhibitor 5%.
O=C(O)CCCNC(=O)Nc1ccccc1 was read as CHX counter -5, Pf growth 48h 11%, Pf growth 96h -4%, Shiga toxin inh -14 and LmPK inhibitor 2%.
Screening O=C(CS(=O)(=O)c1ccccc1)c1cc2cc(F)ccc2oc1=O returned CHX counter 50*, Pf growth 48h 4%, Pf growth 96h -3%, Shiga toxin inh 45* and LmPK inhibitor 0%.
CC(/C=N/NC(=O)c1ccncc1)=C\c1ccc(C(C)C)cc1 was read as CHX counter 52*, Pf growth 48h 4.7µM*, Pf growth 96h 5.2µM*, Shiga toxin inh 128* and LmPK inhibitor 0%.
For CC(C)C(C(=O)Nc1ccc2c(c1)OCCOCCOCCOCCO2)N1C(=O)c2ccccc2C1=O (configuration not stated) the results were CHX counter -9, Pf growth 48h -10%, Pf growth 96h -13%, Shiga toxin inh -3 and LmPK inhibitor -4%.
Screening Cc1cc(C(=O)Nc2nnc(C(F)(F)F)s2)cs1 returned CHX counter 18*, Pf growth 48h 36%, Pf growth 96h 59%, Shiga toxin inh 9 and LmPK inhibitor 1%.
`Cc1cccc(OCC(=O)NCc2ccccc2)c1` gave CHX counter 6, Pf growth 48h 24%, Pf growth 96h 9.3µM*, Shiga toxin inh 12 and LmPK inhibitor 1%.
For O=c1[nH]n(-c2ncnc3c2cnn3-c2ccccc2)c(=O)c2ccccc12 the results were CHX counter -6, Pf growth 48h 19%, Pf growth 96h 4%, Shiga toxin inh 12 and LmPK inhibitor 10%.
`O=c1c(Br)c(Br)cnn1-c1ccccc1` gave CHX counter -9, Pf growth 48h -28%, Pf growth 96h -2%, Shiga toxin inh -32 and LmPK inhibitor 3%.
Screening CC(C)CC(=O)Nc1ccc(N2CCN(S(C)(=O)=O)CC2)cc1 returned CHX counter -3, Pf growth 48h 3%, Pf growth 96h -3%, Shiga toxin inh 26 and LmPK inhibitor 0%.
`Cc1c(CN2CCC(CO)(CC3CCCCO3)CC2)cnn1C` (configuration not stated) gave CHX counter -1, Pf growth 48h 11%, Pf growth 96h -24%, Shiga toxin inh 12 and LmPK inhibitor 0%.
For Cc1ccc(S(=O)(=O)N/N=c2\sc3ccccc3n2C)cc1 the results were CHX counter -7, Pf growth 48h 7%, Pf growth 96h -12%, Shiga toxin inh -11 and LmPK inhibitor -2%.
Screening CC1CC(C)CN(C(=O)CCCNC(=O)c2ccc(Cl)cc2)C1 (configuration not stated) returned CHX counter -5, Pf growth 48h 35%, Pf growth 96h 3%, Shiga toxin inh -11 and LmPK inhibitor -4%.
C/C(=N\OC(=O)c1ccc(Br)cc1)c1ccccn1 was read as CHX counter 4, Pf growth 48h -7%, Pf growth 96h 9%, Shiga toxin inh 13 and LmPK inhibitor inconclusive.
O=C(c1ccc(N2CCN(C(=O)c3ccccc3Br)CC2)cc1)c1cccc(F)c1 was read as CHX counter 12, Pf growth 48h inconclusive, Pf growth 96h 9.3µM*, Shiga toxin inh -7 and LmPK inhibitor -9%.
For Clc1ccc(CN2CCN(c3ncccn3)CC2)cc1 the results were CHX counter -2, Pf growth 48h -20%, Pf growth 96h inconclusive, Shiga toxin inh 22 and LmPK inhibitor 2%.
Screening CCCCn1c(NC(C)CC)nc2c1c(=O)[nH]c(=O)n2C (configuration not stated) returned CHX counter -1, Pf growth 48h inconclusive, Pf growth 96h 4.7µM*, Shiga toxin inh -11 and LmPK inhibitor 3%.
For COc1ccc(Cl)c2c1[nH]c1nc(SCc3ccccn3)nnc12 the results were CHX counter 41*, Pf growth 48h 205%, Pf growth 96h -13%, Shiga toxin inh 89* and LmPK inhibitor -4%.
